# ClpP mod: qHTS Assay for Activators of ClpP. purified B. subtilis ClpP, FRET peptide cleavage, 20 min. actives 1.9% (n = 340,000). Potency, µM (highest dose often 57.5 µM), without a hit: at the highest dose activity change, negative = active. ATP-dependent Clp protease proteolytic subunit (Bacillus subtilis (strain 168)), P80244. AID 651965, 2013; active = well fitted falling curve with a large enough effect; inconclusive = small, poorly fitted or top-dose-only effect; inactive = no such curve, though single readings can be large or run the other way; note: potency is the fitted concentration of half-maximal effect; the source files actives as falling curves though it sought activators and does not explain the sign; nearly all actives have a fitted effect of over 65% in size
# Target sequence (P80244 whole entry, looked up): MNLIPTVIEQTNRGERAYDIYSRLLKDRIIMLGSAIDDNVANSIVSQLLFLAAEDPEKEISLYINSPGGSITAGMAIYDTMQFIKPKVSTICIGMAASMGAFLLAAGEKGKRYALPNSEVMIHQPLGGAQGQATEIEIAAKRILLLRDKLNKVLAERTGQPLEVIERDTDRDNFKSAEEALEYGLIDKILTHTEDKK
#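 Purified B. subtilis ClpP, 10 microg/mL final in Tris/HCl pH8 with KCl, BSA, glycerol and Tween-20, cleaved an Abz/nitrotyrosine-quenched decapeptide. Fluorescence (ex 320, em 430) was read at 0 and 20 min at room temperature. Delta was normalized to 5.8 microM ADEP and DMSO/no-enzyme controls.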
# p53 reactivation: qHTS assay for re-activators of p53 using a Luc reporter | H1299 p53-A138V BP100-luciferase reporter, luminescence, 24 h | Potency, µM (top dose mostly 92.2 µM), without a hit: at the highest dose activity change, positive = activation, actives largely listed as activators | AID 504706, 2011 | actives 0.063% (n = 320,000); note: potency is the fitted concentration of half-maximal effect; % of control where 0% means no effect; nearly all actives have a fitted effect of over 45% in size
#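 H1299 (p53-null), stable ts p53-A138V + BP100-Luc; 1000 cells/well, Opti-MEM/10% FBS; cpd 4 pt, 1:5; 24 h, 37 deg C, 5% CO2; detection reagent 10 min RT; luminescence.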
# A549 tox: Nrf2 qHTS screen for inhibitors: counterscreen for cytotoxicity; A549 ARE-Fluc cells, CellTiter-Fluor viability, 18-24 h; Potency, µM (series often up to 46 µM), for inactives: at the highest dose activity change, negative = cytotoxicity, hits mostly inhibitors; actives 0.16% (n = 390,000); AID 504648, 2011; note: potency is the fitted concentration of half-maximal effect; % is set by controls: 0 for no effect and ±100 for the full control effect
#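 A549 ARE-Fluc cells in 5% FBS OPTI-MEM, 5000 cells/well, rested 2 h then exposed to compounds in concentration-response for 18-24 h at 37 °C. Viability by CellTiter-Fluor fluorescence (Ex 405/Em 525) after 30 min; luciferase luminescence (BugLite, 15 min, RT) read afterwards.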
# Nrf2 activator: qHTS of Nrf2 Activators; Potency, µM (series often up to 46.1 µM), inactives show at the top dose activation, most hits filed as activators; actives 0.31% (n = 410,000); AID 624171, 2012; AREc32 ARE-luciferase reporter (MCF7-derived line), luminescence, 24 h; note: potency is the fitted concentration of half-maximal effect; % of control where 0% means no effect; nearly all actives have a fitted effect of over 65% in size
#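 Steps: seed AREc32_Fluc cells (1000/well, 5% FBS OPTI-MEM); incubate overnight at 37 deg C; add 23 nL compound; incubate 24 hr; add Steady-Glo; hold 30 min RT; read luminescence.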
# Nrf2 block: Nrf2 qHTS screen for inhibitors. actives 2.1% (n = 360,000). A549 ARE-Fluc reporter, luciferase luminescence, 18-24 h. Potency, µM (titrated, usually from 46 µM), without a hit: at the highest dose activity change, negative = inhibition, actives largely listed as inhibitors; note: potency is the fitted concentration of half-maximal effect; % is set by controls: 0 for no effect and ±100 for the full control effect; nearly all actives have a fitted effect of over 60% in size
#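 Reporter: ARE-Fluc in A549. Exposure: 18-24 h, 37 °C, 5% CO2, 5% FBS OPTI-MEM. Readouts: fluorescent cytotoxicity (CellTiter-Fluor), then luminescent Nrf2 signal after BugLite.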
# miR-21 act: qHTS Assay for Modulators of miRNAs and/orActivators of miR-21 | AID 2288, 2010 | Potency, µM (series often up to 38.3 µM), without a hit: at the top dose activity change, positive = activation, hits mostly activators | 340,000 tested, under 10 active | HeLa miR-21 FLuc reporter, luciferase, 48 h;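 note: % of control where 0% means no effect; miR-21 action dims this reporter so a rising signal means less miR-21 action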
#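 Luminescence from a firefly luciferase reporter carrying a miR-21 binding site downstream, stably expressed under a CMV promoter in HeLa cells that make miR-21 endogenously, reports miRNA modulation after 48 h compound exposure up to approximately 40uM final.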
# Numbers without * were called inactive; ? = inconclusive; nt = not tested or not shown; [ ] = dose if it differs, or a comment. Hits are enriched below; roughly 3.7% of the tested compounds scored in any of these assays. Unless noted, calls come from the whole dose curve; as a rule, active = well fitted curve in the direction sought with a large enough effect; inconclusive = small, poorly fitted or top-dose-only effect, or another doubt; inactive = no such curve, though single readings can be large; an effect the other way counts as inactive or inconclusive.
SMILES,ClpP mod,p53 reactivation,A549 tox,Nrf2 activator,Nrf2 block,miR-21 act
CC1(C)CC2CC(C)(CN2C(=O)COC(=O)c2ccc(Cl)c(N)c2)C1 (stereo not given),?,5%,-3%,0%,-6%,0%
Cc1ccc2nc(SC(C)C(=O)NC3CCCc4ccccc43)[nH]c2c1 (stereo not given),25µM*,6%,-3%,1%[9.22 µM],-27%,18%
CCOC(=O)CNc1c(-c2ccc(Cl)cc2)nc2cnccn12,28µM*,-4%,17%,0%,8%,-7%
COC(=O)c1sc(NC(=S)NC(=O)c2cccc(Br)c2)nc1C,1%,6%,0%,16µM*,21%,-30%
CCOC(=O)c1ccc(NS(=O)(=O)c2cc(-c3onc(C)c3C)ccc2C)cc1,-2%,nt,-9%,1%,21µM*,-15%
Cc1sc(NC(=O)c2ccco2)c(C(c2cccnc2)N2CCN(c3ccc(F)cc3)CC2)c1C (stereo not given),?,-6%,-12%,-1%,15µM*,25%
COc1ccc(NS(=O)(=O)c2ccc3oc(SCc4ccc(F)cc4)nc3c2)cc1,2%,5%,-5%,4%,18µM*,15%
CCOC(=O)CSc1nc2cc(S(=O)(=O)Nc3ccccc3OC)ccc2o1,3%,0%,-5%,-1%,9%,0%
CCOC(=O)c1ccc(NC(=O)CSc2nc3cccnc3n2C)cc1,-2%,1%,-8%,0%,21µM*,1%
COc1ccc(NC(=O)c2ccc3c(c2)c(C)c(C)n3Cc2ccc(F)cc2)cc1,?,nt,-14%,-1%,?,12%
N/C(=N\OC(=O)c1ccco1)c1ccccc1,1%,?,-15%,18µM*,?,-62%
COc1ccc(NC(=O)CSc2nc3sc(C)cc3c(=O)n2C)cc1,nt,0%,-16%,0%,-8%,1%
COc1ccc(/C=N/NC(=O)c2ccn[nH]2)cc1Cn1nc(C)c([N+](=O)[O-])c1C,-3%,2%,1%,6%,?,-4%
CCOC(=O)CNC(=O)CSc1nc2ncc(Br)cc2[nH]1,16µM*,0%,-11%,3%,0%,5%
Cc1ccc(NC(=O)Cn2cc(C(=O)c3ccco3)c3ccccc32)cc1C,19%,nt,-20%,-1%,?,25%
COc1ccc2nc3c(cc2c1)c(NC(=O)C1CCCO1)nn3CC(C)C (stereo not given),22µM*,?,23%,5%,nt,1%
Cc1sc2ncn(/N=C/c3cn(-c4ccccc4)nc3-c3ccccc3)c(=O)c2c1C,nt,nt,-4%,nt,1%,nt
COc1ccc([N+](=O)[O-])cc1NCc1ccco1,2%,4%,-7%,11µM*,?,-28%
CC(=NNC(=S)N1CCCCC1)c1cccc(C)n1,25µM*,nt,?,?,?,nt
CC(C)(C)C1CCc2c(sc(NC(=O)c3ccncc3)c2C(=O)Nc2ccccc2Cl)C1 (stereo not given),-2%,nt,2%,0%,12%,5%
Cc1nnc(NC(=O)c2sc3ccccc3c2Cl)s1,-6%,0%,-19%,0%,?,27%
O=c1[nH]c2ccc(S(=O)(=O)N3CCN(S(=O)(=O)c4ccc5c(c4)OCCO5)CC3)cc2[nH]c1=O,nt,nt,-4%,nt,12%,nt
COc1c(Br)cc2c(C)c(C(=O)O)oc2c1Br,0%,-3%,4%,0%[9.22 µM],7%,0%
Cn1nc(C(F)(F)F)c(C(=O)Nc2ccc(F)cc2F)c1Sc1cccc(C(F)(F)F)c1,0%,2%,15%,0%,-12%,-1%
CCCCn1nc(NC(=O)c2cccs2)c2cc3ccccc3nc21,-23%,18%,-18%,0%,12µM*,1%
SMILES,ClpP mod,p53 reactivation,A549 tox,Nrf2 activator,Nrf2 block,miR-21 act
O=S(=O)(c1ccccc1C(F)(F)F)N1CCN(S(=O)(=O)c2ccccc2C(F)(F)F)CC1,0%,-3%,5%,-1%,8%,-4%
CCC(C)(C)NC(=O)C(c1ccc(OC)cc1)N(C(=O)CCC(=O)Nc1cc(C)on1)c1cccc(F)c1 (stereo not given),nt,5%,?,0%,5.8µM*,5%
Cc1c(/C=N\NC(=O)C2COc3ccccc3O2)c2ccccc2n1C (stereo not given),-1%,?,-12%,0%[9.22 µM],?,27%
CCc1noc(-c2ccc(N3CCCCC3C)c([N+](=O)[O-])c2)n1 (stereo not given),1%,nt,-2%,6%,?,-36%
C#CC(=O)N(c1ccc(OC)c(OC)c1)C(C(=O)NC1CCCC1)c1cccs1 (stereo not given),-20%,-23%,?,?,23µM*,20%
COc1ccc(S(=O)(=O)N2CCOC23CCN(S(=O)(=O)c2cccs2)CC3)cc1,1%,3%,-1%,-1%,3%,nt
CC(C)(C)c1ccc(OCC(=O)Nc2c(C(=O)c3ccc(F)cc3)oc3ccccc23)cc1,-11%,nt,-7%,0%,11%,-5%
O=C(c1cccc(S(=O)(=O)N2CCCC2)c1)N1CCN(c2ccccc2)CC1,1%,-11%,-9%,-1%,?,21%
COc1cccc(NC(=O)CSc2nc(=O)n(Cc3ccccn3)c3c2CCC3)c1,-9%,nt,5%,4%,nt,4%
Cc1c(Cl)cccc1NC(=O)Cn1c(=O)n(Cc2ccco2)c(=O)c2oc3ccccc3c21,-12%,nt,4%,-1%,18%,5%
Cc1cccnc1NC(=O)c1ccc([N+](=O)[O-])o1,-4%,11µM*,-8%,22µM*,?,1%
Cc1ccc(C)c(S(=O)(=O)NCCc2csc(-c3ccc(Cl)cc3)n2)c1,?,nt,0%,-1%,nt,15%
Cn1c(C(=O)NCC2CCCO2)cc2c(=O)[nH]c3ccccc3c21 (stereo not given),22µM*,13%,13%,2%,12%,-14%
N#Cc1nc(COc2ccc(-c3ccccc3)cc2)oc1N1CCC(C(N)=O)CC1,-3%,nt,11%,nt,?,nt
CN(C)S(=O)(=O)N(CC(=O)Nc1ccc(C(F)(F)F)cc1)c1ccccc1,1%,nt,-13%,4%,3%,-2%
COc1cccc(Cn2ncc3c4sc(C)cc4n(C)c3c2=O)c1,nt,nt,-3%,nt,-20%,nt
O=C(CN1CCC(c2nc3ccccc3s2)CC1)N1CCCCC1,-1%,-2%,9%,4%,8%,-9%
CCOC(=O)CSc1nc(-c2ccc(OC)cc2)cc(C(F)(F)F)c1C#N,4%,nt,2%,8%,7%,0%
Cc1ccc(CCNC(=O)c2ccc3c(c2)N(Cc2cccc(Cl)c2)C(=O)c2ccccc2S3(=O)=O)cc1,0%,nt,12%,0%,nt,6%
Cc1ccn2c(CC(C)(C)C)c(-c3ccc(F)cc3)nc2c1,-17%,nt,nt,15%,nt,nt
Cc1cc(N2CCN(Cc3ccccc3)CC2)n2nc(C)c(-c3ccccc3)c2n1,32µM*,-1%,-3%,0%,4%,-3%
